The first assay deals with PSKH2. Kind of assay: pooled miR-30 sensor sort-seq; sequence = guide strand. The following applies: shRNA.
The sequence TTTTCGACTCTTCACCTGGATG yielded a sensor-assay potency score (higher = more potent) of -1.22.

TTACCATGTAAACTTGATCCTC yielded a sensor-assay potency score (higher = more potent) of -0.301.

Regarding TTGTCTATAAAGTCCTTCGCCA, the sensor-assay potency score (higher = more potent) is -0.69.

Regarding TTGGTTTTGACCTTCGTGCTTG, the sensor-assay potency score (higher = more potent) amounted to 0.0948.

TTTGTGAGAATAATGTGACTTA registered a sensor-assay potency score (higher = more potent) of 0.516.

TTGACCTTCGTGCTTGGCCCAA yielded a sensor-assay potency score (higher = more potent) of -1.26.

For the sequence TTTGTCTATAAAGTCCTTCGCC, the sensor-assay potency score (higher = more potent) was -0.325.

Take TAGAAGACTGTGCAGATCCAGG: the sensor-assay potency score (higher = more potent) is -0.858.

Consider TTGCCTTTCAGAATCTTCCTGT, for which the sensor-assay potency score (higher = more potent) is 0.856.

The sequence TACCATGTAAACTTGATCCTCA registered a sensor-assay potency score (higher = more potent) of 0.763.

A further assay has as its target PSMB6. Described as above. The following applies: shRNA.
TTGTTCTGGAGTCCGCCCCCAG: the sensor-assay potency score (higher = more potent) was -1.38.

The sequence TCAGCTTGTCAGTCACTCGATT registered a sensor-assay potency score (higher = more potent) of -0.432.

TATCGGTAACACATCTCCTTAA had a sensor-assay potency score (higher = more potent) of -0.95.

Turning to AATGCTGTGGAAACCGAGCTGG, the sensor-assay potency score (higher = more potent) is -0.331.

Regarding TTAAATTTTGCATCAGTACAGG, the sensor-assay potency score (higher = more potent) is -0.777.

TTCAATGCTGTGGAAACCGAGC displayed a sensor-assay potency score (higher = more potent) of -0.63.

Regarding TAGGTAGCATCAACATAGCCAT, the sensor-assay potency score (higher = more potent) was -0.545.

In turn, TCGTGAATAGGTGTCAGCTTGT gave a sensor-assay potency score (higher = more potent) of -0.101.

GTATCGGTAACACATCTCCTTA had a sensor-assay potency score (higher = more potent) of -1.65.

TTGCAGACACTCTTCCTTGGTC: the sensor-assay potency score (higher = more potent) was -0.171.

In the case of TAGCCATAGATGTAGGAGCTCC, the sensor-assay potency score (higher = more potent) is -0.837.

TTGTCAGTCACTCGATTGGCGA had a sensor-assay potency score (higher = more potent) of -1.6.

For the next assay, the target named is PSMC1. The assay is described as above. The following applies: shRNA.
Take TTCAGCAGTTCCAACATTGTTC: the sensor-assay potency score (higher = more potent) is -0.616.

As to TTGAGCAGGACCGAGCAGCCAG, the sensor-assay potency score (higher = more potent) was -1.07.

For AATATCTGCATAGGTCTCCTGG, the sensor-assay potency score (higher = more potent) was -0.497.

As to AACTTCAGTAATTTTAACCGGC, the sensor-assay potency score (higher = more potent) is 0.102.

As to TTGCCTTGATGTCAGCACCAGA, the sensor-assay potency score (higher = more potent) is -0.927.

Sequence TTGTCCTTGTCATCCTTCTTGC came in with a sensor-assay potency score (higher = more potent) of -0.829.

Regarding TTGTGGTTGAGCAGGACCGAGC, the sensor-assay potency score (higher = more potent) is -1.36.

Turning to TTTCTTGTCCTTGTCATCCTTC, the sensor-assay potency score (higher = more potent) was 0.111.

TAATGGTTTCATTTGTTCCTGA displayed a sensor-assay potency score (higher = more potent) of -0.172.

As to TAATTCTCTCTAACTTCAGTAA, the sensor-assay potency score (higher = more potent) is -0.505.

TTTAATTCTCTCTAACTTCAGT: the sensor-assay potency score (higher = more potent) is -0.456.

Another assay concerns the target PSMD14. The assay is described as above. The following applies: shRNA.
With TAACATTTTTAACAGTGCCAGG, the sensor-assay potency score (higher = more potent) was -1.43.

TAGCAACATCTTCTGTTCCAGT returned a sensor-assay potency score (higher = more potent) of -0.472.

As for TATCTTCTTCTTCTACAGCCTT, the sensor-assay potency score (higher = more potent) was -0.722.

For the sequence TTTGTCTTGGTTCATGTCCTAA, the sensor-assay potency score (higher = more potent) is -1.03.

Turning to TAGTCCATGAATTAATGCCTGG, the sensor-assay potency score (higher = more potent) is -1.08.

In turn, TACATCCACATGTTCCTCCAAA registered a sensor-assay potency score (higher = more potent) of -0.84.

TTAGCAACATCTTCTGTTCCAG returned a sensor-assay potency score (higher = more potent) of 0.0236.
Also: reference of the scale not given here.
